Assay outcomes (PubChem BioAssay)
This is a sample that favours compounds with a hit; in the whole collection about 16% have one here.
miR-21 reporter: qHTS Assay for Modulators of miRNAs and/orActivators of miR-21. HeLa miR-21 FLuc reporter, luciferase, 48 h. Potency, µM (series often up to 38.3 µM), without a hit: top-dose activity change, positive = activation, actives largely listed as activators. 340,000 tested, under 10 active. AID 2288, 2010;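 also: % of control where 0% means no effect; miR-21 action dims this reporter so a rising signal means less miR-21 action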
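Compounds were titrated across several concentrations (up to approximately 40 uM) and incubated 48 hours with HeLa miR-21-FLuc reporter cells (miR-21 target sequence downstream of FLuc, endogenous miR-21). Readout was firefly luciferase luminescence after lytic detection reagent.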
DT40 TDP1 CPT: qHTS for Inhibitors of human tyrosyl-DNA phosphodiesterase 1 (TDP1): qHTS in cells in presence of CPT; chicken DT40 Tdp1-/-;hTDP1 cells + 20 nM CPT, ATP luminescence, 48 h; Potency, µM (doses to about 46.2 µM), without a hit: top-dose activity change, negative = growth inhibition, usual class: inhibitors; hit rate 12% among 420,000; also: potency is read from the fitted curve at half-maximal effect; % is scaled to controls: 0 for no effect and ±100 for the full control effect; nearly all actives have a fitted effect of over 55% in size
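Cell growth measured by CellTiter-Glo luminescence after a minimum 48 h, 37 C compound exposure with 20 nM CPT in Tdp1-knockout DT40 cells stably expressing hTDP1, seeded 400/well; qHTS titration format.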
TDP1 inh: qHTS Assay for Inhibitors of Tyrosyl-DNA Phosphodiesterase (TDP1); hit rate 0.28% among 350,000; Tyrosyl-DNA phosphodiesterase 1 (Homo sapiens), Q9NUW8; recombinant TDP1, AlphaScreen DNA substrate cleavage; AID 485290, 2010; Potency, µM (highest dose often 130 µM), for the others: at the highest dose activity change, negative = inhibition, actives largely listed as inhibitors; also: potency is read from the fitted curve at half-maximal effect; % is scaled to controls: 0 for no effect and ±100 for the full control effect; nearly all actives have a fitted effect of over 40% in size
Target sequence (Q9NUW8 whole entry, looked up): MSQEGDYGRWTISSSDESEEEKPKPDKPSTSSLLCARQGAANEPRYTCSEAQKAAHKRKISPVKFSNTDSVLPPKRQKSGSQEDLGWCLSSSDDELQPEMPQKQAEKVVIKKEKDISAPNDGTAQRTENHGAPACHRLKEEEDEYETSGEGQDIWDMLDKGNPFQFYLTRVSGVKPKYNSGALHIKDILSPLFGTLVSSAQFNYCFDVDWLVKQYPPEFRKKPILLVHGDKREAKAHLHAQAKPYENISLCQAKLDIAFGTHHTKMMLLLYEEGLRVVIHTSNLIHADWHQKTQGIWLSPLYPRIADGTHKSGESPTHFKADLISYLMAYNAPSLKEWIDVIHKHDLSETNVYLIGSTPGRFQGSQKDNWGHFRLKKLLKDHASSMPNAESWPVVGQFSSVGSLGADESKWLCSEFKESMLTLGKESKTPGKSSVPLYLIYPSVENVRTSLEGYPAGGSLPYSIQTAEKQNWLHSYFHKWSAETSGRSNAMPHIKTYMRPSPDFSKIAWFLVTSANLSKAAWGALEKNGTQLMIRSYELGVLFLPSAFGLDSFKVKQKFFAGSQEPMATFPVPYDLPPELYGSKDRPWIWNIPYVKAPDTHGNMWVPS
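AlphaScreen read-out: signal falls as enzyme removes the 3' tyrosine-FITC from a 5'-biotinylated DNA oligo (15 nM, 5 min, RT). Enzyme was E. coli-made recombinant Tdp1 at 1 nM, exposed to compound for 15 min beforehand; beads 10 ug/ml, 10 min.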
TDP1 cell noCPT: qHTS for Inhibitors of human tyrosyl-DNA phosphodiesterase 1 (TDP1): qHTS in cells in absence of CPT; hit rate 15% among 420,000; DT40 Tdp1-/- hTDP1 cells, no CPT, ATP luminescence, 48 h; AID 686978, 2013; Potency, µM (top dose mostly 46.2 µM), for the others: at the top dose activity change, negative = growth inhibition, actives largely listed as inhibitors; also: potency is read from the fitted curve at half-maximal effect; % is scaled to controls: 0 for no effect and ±100 for the full control effect; nearly all actives have a fitted effect of over 55% in size
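A cellular qHTS used chicken DT40 cells lacking endogenous Tdp1 but carrying stably transfected human TDP1. Compounds were applied without camptothecin, and cell growth kinetics were judged by ATP-dependent luminescence after ≥48 hr.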
uPA generation: qHTS for Inhibitors of Cell Surface uPA Generation | cell surface uPA generation assay, qHTS | Potency, µM (titrated, usually from 38.3 µM), without a hit: top-dose activity change, negative = inhibition, usual class: inhibitors | hit rate 0.31% among 330,000 | AID 540303, 2011; active = well fitted inhibition curve with a large enough effect; inconclusive = small, poorly fitted or top-dose-only effect; inactive = no such curve, though single readings can be large or run the other way; tested in mouse RAW 264.7 cells; also: potency is read from the fitted curve at half-maximal effect; % is scaled to controls: 0 for no effect and ±100 for the full control effect; nearly all actives have a fitted effect of over 55% in size
Starred values were filed as active, the others as inactive; ? = inconclusive; . = no result given; [ ] = dose if it differs, or a comment. Unless noted, calls follow the shape of the dose curve; as a rule, active = well fitted curve in the direction sought with a large enough effect; inconclusive = small, poorly fitted or top-dose-only effect, or another doubt; inactive = no such curve, though single readings can be large; an effect the other way counts as inactive or inconclusive.

SMILES	miR-21 reporter	DT40 TDP1 CPT	TDP1 inh	TDP1 cell noCPT	uPA generation
CC(=O)N1c2ccc(S(=O)(=O)NCCC(=O)Nc3ccc(C)c(Cl)c3)cc2CC1C (stereo not given)	10.4%	14.6µM*	2.4%	13µM*	-7.0%
CCNC(=O)C1(C)CCN(C(=O)c2cc(C)oc2C)C1 (stereo not given)	.	7.3%	.	0.4%	.
CC(=O)Nc1ccc(S(=O)(=O)Nc2ccc3c(c2)OCCO3)cc1	8.8%	?	1.2%	7.31µM*	-0.8%
Cc1ccc(-c2nnc(Nc3ccc(C(N)=O)cc3)c3ccccc23)cc1S(=O)(=O)N1CCCCC1	2.5%	?	0.4%[12.3 µM]	?	.
O=C(NC(=O)N1CCN(c2ccc(F)cc2)CC1)c1ccccc1	4.6%	-7.5%	5.9%	-4.2%	-6.1%
COC(=O)c1ccc(-c2ccc([C@H]3[C@H]4C=CC[C@@H](C)[C@@H]4C(=O)N3Cc3ccccc3)c(F)c2)cc1	0.0%	6.51µM*	-3.5%	3.26µM*	-0.2%
O=C(CSc1nc2ccccc2o1)N/N=C/c1ccc(O)c(O)c1	-67.1%	18.4µM*	.	20.6µM*	6.31µM*
COc1ccc(-c2c[n+](CC(=O)N3c4ccccc4Sc4ccccc43)c3n2CCC3)cc1	?	2.31µM*	5.5%	2.06µM*	2.0%
Cc1cc(C)c([N+](=O)[O-])cc1NC(=O)CCSc1ccccc1Cl	-0.7%	?	0.0%	14.6µM*	-5.4%
CCCCOC(=O)/C(=C/c1cn(C)c2ccccc12)NC(=O)c1ccc(OC)cc1	-14.5%	2.2%	0.6%	-22.3%	-3.2%
CC1CCc2nc3ncn(Cc4ccc(Cl)cc4)c(=O)c3cc2C1 (stereo not given)	-51.2%	18.4µM*	-0.6%	23.1µM*	.
Cc1cc(SCC(=O)c2cccc([N+](=O)[O-])c2)nc(=O)[nH]1	-49.3%	-25.5%	7.4%	-14.3%	6.7%
CN1CCN(C(=O)N2c3ccccc3C=Cc3ccccc32)CC1	-8.3%	-22.1%	3.0%	-24.2%	8.2%
COc1cccc(N=C2SC(CC(=O)Nc3ccccc3)C(=O)N2Cc2ccccn2)c1 (stereo not given)	0.8%	?	8.0%	?	6.4%
CN(C)Cc1c(OC(=O)c2ccc(N)cc2)ccc2ccccc12	.	-7.8%	.	-26.5%	-0.6%
Cc1ccc(CNC(=O)c2ccc(C#CC(C)(C)O)s2)cc1	-12.8%	-2.2%	3.9%	-1.8%	.
COc1cc(CNC(C)(C)CO)cc(Br)c1OCc1ccccc1	3.2%	?	-2.7%	?	-9.7%
CCCN(CCC)C(=O)c1cc2c(=O)n3cccc(C)c3nc2s1	-22.0%	?	-4.5%	18.4µM*	3.4%
COc1cc(C(=O)OCC(=O)N2CCC(Cc3ccccc3)CC2)cc(OC)c1OC	.	?	.	16.4µM*	3.2%
COc1ccc(S(=O)(=O)c2c(Nc3cccc(C)c3C)sc(C(=O)c3ccccc3)c2N)cc1	?	2.91µM*	0.0%	3.26µM*	.
Cc1ccc(-c2csc(NC(=O)c3cc([N+](=O)[O-])ccc3N3CCOCC3)n2)cc1	-4.7%	?	7.2%	?	1.5%
CCOc1ccc(NC(=O)C(=O)NCCc2csc(-c3ccc(C)cc3)n2)cc1	-3.7%	-23.7%	4.4%	-18.2%	.
O=c1cnc2cncnc2n1Cc1ccc(F)cc1	.	4.11µM*	.	4.11µM*	.
COc1ccc(N(CC(=O)NCCSc2ccccn2)S(=O)(=O)c2ccccc2)c(OC)c1	6.6%	?	.	20.6µM*	0.2%
CC1CCC(C(=O)NC(C(=O)N2CCN(c3ccccn3)CC2)C(C)C)CC1 (stereo not given)	-3.2%	-28.6%	3.1%	?	3.9%
SMILES	miR-21 reporter	DT40 TDP1 CPT	TDP1 inh	TDP1 cell noCPT	uPA generation
COc1ccc(C)cc1NC(=O)C(Sc1nnnn1C)c1ccccc1 (stereo not given)	-5.6%	-29.0%	0.6%	-0.7%	6.4%
O=c1c(CCc2ccccc2)nc2cncnc2n1Cc1ccccc1	.	?	.	-28.4%	.
COc1cc(S(=O)(=O)N2CCOCC2)ccc1NC(=O)CN1c2cccc3cccc(c23)S1(=O)=O	-7.6%	17.6%	0.0%	-9.5%	-4.7%
Cc1c(C(=O)N(Cc2cccc(Cl)c2)Cc2ccco2)oc2ccccc12	-1.1%	?	4.9%	-24.1%	.
Cc1cc(=O)oc2c3c(cc(OCC(=O)NCc4cccnc4)c12)OC(C)(C)CC3	-15.7%	?	.	?	-9.2%
CC(SCc1ccccc1)C(=O)Nc1ccc(F)cc1 (stereo not given)	-11.2%	-18.8%	-8.2%	-17.6%	1.2%
O=[N+]([O-])c1cncc([N+](=O)[O-])c1Nc1cccc(O)c1	?	5.17µM*	4.0%	4.11µM*	10µM*
CCOc1cc(/C=N/Nc2cccc(C(=O)O)c2)ccc1OC(=O)c1ccccc1	-50.0%	6.9%	5.4%	?	0.0%
CC(NC(=O)c1cccnc1)C(c1cccs1)N1CCN(c2ccccc2F)CC1 (stereo not given)	17.3%	23.1µM*	-1.9%	?	0.6%
COC(=O)[C@@]1(Cc2ccc(OC)cc2)[C@H]2c3cc(C(=O)N4CCCC4)n(CCc4ccccn4)c3C[C@H]2CN1C(=O)c1ccccc1	.	.	10.5%	.	.
COc1cc(/C=C/C(=O)c2ccc(C)c([N+](=O)[O-])c2)cc(OC)c1O	?	16.4µM*	0.0%	14.6µM*	-8.3%
O=S(=O)(NCC(Nc1ccc(Cl)cc1)c1ccccc1)c1ccccc1 (stereo not given)	?	?	0.0%	16.4µM*	-1.5%
CCCCNC(=O)c1ccc2c(c1)N=C(CC)c1ccccc1S2	22.3%	4.11µM*	0.0%	4.61µM*	.
CCCC1OC2CC3C4CCC5=CC(=O)C=CC5(C)C4C(O)CC3(C)C2(C(=O)CO)O1 (stereo not given)	.	.	8.9%	.	.
COC(=O)c1c(NC(=O)COc2ccc(OC)cc2)sc2c1CCC(C)C2 (stereo not given)	-0.4%	?	4.0%[12.3 µM]	7.31µM*	.
O=C(N/N=C\c1c(O)ccc2ccccc12)c1ccc(S(=O)(=O)N2CCCCC2)cc1	15.3%	3.26µM*	8.2%	3.66µM*	-4.4%
CCOc1cc(CNc2ccc3c(c2)OCCO3)cc(Br)c1OC	16.2%	0.517µM*	10.4%	1.16µM*	-14.0%
Cc1cc(N2CCOCC2)n2nc(-c3cccc(F)c3)cc2n1	-22.9%	-21.3%	0.2%	-8.7%	.
